Counter-ions that a name gives are not always drawn.
Each compound was assayed on Escherichia coli IAI1 (assay: fold change of Putrescine concentration vs plate DMSO controls (fold change (ratio)); higher = more amine produced, active = hit call of the paper (significant change in both replicates, either direction)). Conditions: incubation time: 27 h, anaerobic, 37 °C;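 for the amine columns active = adjusted P below 0.05 in both replicates with a change the same way and a mean fold change under 0.8 or over 1.25; inactive = the rest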.
In short: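 Anaerobic mGAM cultures of four gut bacterial strains were grown at 37 °C for 27 h in 80 µL wells, starting at OD 0.1 before 1:1 dilution. Compounds were at 20 µM final (sweeteners 50 µM). Whole cultures were extracted with cold acetonitrile/methanol containing 0.1% formic acid and centrifuged. Amines were quantified by LC–triple-quadrupole MS (dynamic MRM) against external calibration curves and drift-corrected within batch. Each value is the fold change versus plate DMSO controls, averaged over 2 biological replicates.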

Fold change of Putrescine concentration, inactive:
CCCCCCC[N+](CC)(CC)CCCCc1ccc(Cl)cc1 [Clofilium tosylate] (20 µM) 1.17
N=C(N)NCC1COC2(CCCCC2)O1 (centres undefined) [Guanadrel sulfate] (20 µM) 0.993
CCCC(CCC)C(=O)O[C@H]1C[C@H]2CC[C@@H](C1)[N+]2(C)C [Anisotropine Methylbromide] (20 µM) 1.03
COc1ccc2c(c1)c(CC(=O)OCC(=O)O)c(C)n2C(=O)c1ccc(Cl)cc1 [Acemetacin] (20 µM) 1.06
CN1CCCN=C1/C=C/c1cccc(O)c1 [Oxantel pamoate] (20 µM) 1.03
COc1c(O[C@@H]2O[C@H](CO)[C@@H](O)[C@H](O)[C@H]2O)cc2c(c1OC)-c1ccc(SC)c(=O)cc1[C@@H](NC(C)=O)CC2 [Thiocolchicoside] (20 µM) 1.01
Cc1c(Nc2ncccc2C(=O)O)cccc1C(F)(F)F [Flunixin meglumine] (20 µM) 1.07
C#C[C@]1(OC(C)=O)CC[C@H]2[C@@H]3CCC4=CC(=NO)CC[C@@H]4[C@H]3CC[C@@]21CC (mixture of isomers) [Norgestimate] (20 µM) 1.05
CC12CC3CC(C)(C1)CC(N)(C3)C2 [Memantine hydrochloride] (20 µM) 0.984
CC(CCc1ccccc1)NCC(O)c1ccc(O)c(C(N)=O)c1 (centres undefined) [Labetalol hydrochloride] (20 µM) 1.01
CCCCc1oc2ccc(NS(C)(=O)=O)cc2c1C(=O)c1ccc(OCCCN(CCCC)CCCC)cc1 [Dronedarone hydrochloride] (20 µM) 1.16
CCN1CCCC(OC(=O)C(c2ccccc2)c2ccccc2)C1 (centres undefined) [Piperidolate hydrochloride] (20 µM) 1.02
C[C@]1(Cn2ccnn2)[C@H](C(=O)O)N2C(=O)C[C@H]2S1(=O)=O [Tazobactam] (20 µM) 1.05
O=C(CCCN1CCN(c2ccccn2)CC1)c1ccc(F)cc1 [Azaperone] (20 µM) 1.31
CC(=O)Nc1c(I)c(NC(C)=O)c(I)c(C(=O)O)c1I [Diatrizoic acid dihydrate] (20 µM) 1.07
CN[C@@H]1[C@@H](O)[C@@H](O[C@@H]2[C@@H](O)[C@H](O[C@H]3OC(CN)=CC[C@H]3N)[C@@H](N)C[C@H]2N)OC[C@]1(C)O [Sisomicin sulfate] (20 µM) 1
CC(CN(C)C)C(C)(O)Cc1ccc(Cl)cc1 (centres undefined) [Clobutinol hydrochloride] (20 µM) 0.975
CC(=O)[C@H]1CC[C@H]2[C@@H]3C[C@H](C)C4=CC(=O)CC[C@]4(C)[C@H]3[C@@H](O)C[C@]12C [Medrysone] (20 µM) 0.978
CC(C(=O)O)c1ccc(-c2ccccc2)c(F)c1 (centres undefined) [Flurbiprofen] (20 µM) 1.06
CCOC(=O)/C=C(C)/C=C/C=C(C)/C=C/c1c(C)cc(OC)c(C)c1C [Etretinate] (20 µM) 0.998
c1ccc2c(CC3=NCCN3)cccc2c1 [Naphazoline hydrochloride] (20 µM) 0.978
CCCCC(=O)N(Cc1ccc(-c2ccccc2-c2nnn[nH]2)cc1)[C@H](C(=O)O)C(C)C [Valsartan] (20 µM) 1.17
COc1ccccc1O [Guaiacol] (20 µM) 0.994
OC[C@H]1O[C@@H](O[C@@H]2[C@@H](CO)OC(O)(CO)[C@H]2O)[C@H](O)[C@@H](O)[C@H]1O (mixture of isomers) [Lactulose] (50 µM) 0.955
CC(C)COC(=O)OCN1C(=O)CN(CCN2CC(=O)N(COC(=O)OCC(C)C)C(=O)C2)CC1=O [Sobuzoxane] (20 µM) 0.986
NS(=O)(=O)c1cc2c(cc1C(F)(F)F)NC(Cc1ccccc1)NS2(=O)=O (centres undefined) [Bendroflumethiazide] (20 µM) 0.977
CCOC(=O)[C@H](CCc1ccccc1)N[C@H]1CCc2ccccc2N(CC(=O)O)C1=O [Benazepril hydrochloride] (20 µM) 0.997
CC(=O)Oc1cc(C(C)C)c(OCCN(C)C)cc1C [Moxisylyte hydrochoride] (20 µM) 0.997
O=C1c2c(O)ccc(O)c2C(=O)c2c(NCCNCCO)ccc(NCCNCCO)c21 [Mitoxantrone dihydrochloride] (20 µM) 0.999
Nc1cccc2c1C(=O)N(C1CCC(=O)NC1=O)C2=O (centres undefined) [Pomalidomide] (20 µM) 0.938
CCCCOc1ccc(C(=O)CCN2CCCCC2)cc1 [Dyclonine hydrochloride] (20 µM) 0.989
OCC(O)CN1CCN(c2ccccc2)CC1 (centres undefined) [Dropropizine] (20 µM) 0.998
CN(C)CCC(c1ccc(Cl)cc1)c1ccccn1 (centres undefined) [Chlorpheniramine maleate] (20 µM) 0.846
CNCC(O)c1ccc(OC(=O)C(C)(C)C)c(OC(=O)C(C)(C)C)c1 (centres undefined) [Dipivefrin hydrochloride] (20 µM) 1.01
CC(=O)O[C@H]1C[C@@]2(C)[C@@H](C[C@@H](O)[C@H]3[C@@]4(C)CC[C@@H](O)[C@@H](C)[C@@H]4CC[C@@]32C)/C1=C(\CCC=C(C)C)C(=O)O [Fusidic acid sodium salt] (20 µM) 0.913
CCOc1ccccc1OCC1CNCCO1 (centres undefined) [Viloxazine hydrochloride] (20 µM) 1.06
OC[C@H]1O[C@@H](O[C@H]2[C@H](O)[C@@H](O)[C@H](O)O[C@@H]2CO)[C@H](O)[C@@H](O)[C@H]1O [Lactose] (50 µM) 1.03
CCC(=O)c1ccc(O)cc1 [Paroxypropione] (20 µM) 1.01
CCOc1ccc2ccccc2c1C(=O)N[C@@H]1C(=O)N2[C@@H]1SC(C)(C)[C@@H]2C(=O)O [Nafcillin sodium salt monohydrate] (20 µM) 0.908

Source: the supplement of paper PMC12494721
